Assay results from article PMC4081100, “A DNA-binding-site landscape and regulatory network analysis for NAC transcription factors in Arabidopsis thaliana”.

Key:
Assay in all cases: universal protein binding microarray (PBM); transcription factors of Arabidopsis thaliana; high values mean tight binding
Conditions in all cases: protein: recombinant; tags: GST; chain copies: 2; dsDNA, one strand shown
[1] = biological target: T1, GST-ANAC092(1-176) (Arabidopsis thaliana, UniProt Q9FKA0 1-176)
T1 sequence: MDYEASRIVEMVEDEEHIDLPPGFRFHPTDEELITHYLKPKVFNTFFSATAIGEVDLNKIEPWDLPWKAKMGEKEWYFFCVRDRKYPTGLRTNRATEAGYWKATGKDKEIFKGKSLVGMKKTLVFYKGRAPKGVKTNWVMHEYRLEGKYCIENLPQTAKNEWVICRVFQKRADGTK
Procedure, shortened: (§1)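 Binding is expressed as the normalised enrichment score (E-score). Proteins carrying a GST tag, whether NAC-domain, full-length or DNA-binding-domain forms, were induced in cells, and zinc acetate was added for zinc-finger proteins. After purification on glutathione–Sepharose 4B and quantification by A280 or anti-GST western blot, each was applied in duplicate at 200 to 500 nM final to custom all-10-mer Agilent 4 × 180K arrays made double-stranded by primer extension. Gapped and ungapped 8-mers were scored.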

[2] = biological target: T2, GST-ANAC019 NAC domain (Arabidopsis thaliana, UniProt Q9C932 14-162)
T2 sequence: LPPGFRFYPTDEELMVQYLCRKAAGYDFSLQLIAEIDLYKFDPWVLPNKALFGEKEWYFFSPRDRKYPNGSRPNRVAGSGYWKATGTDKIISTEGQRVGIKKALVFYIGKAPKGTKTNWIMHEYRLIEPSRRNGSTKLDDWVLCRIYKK
Procedure, shortened: as §1

[3] = biological target: T3, GST-ANAC055(1-171) (Arabidopsis thaliana, UniProt Q9LDY8 1-171)
T3 sequence: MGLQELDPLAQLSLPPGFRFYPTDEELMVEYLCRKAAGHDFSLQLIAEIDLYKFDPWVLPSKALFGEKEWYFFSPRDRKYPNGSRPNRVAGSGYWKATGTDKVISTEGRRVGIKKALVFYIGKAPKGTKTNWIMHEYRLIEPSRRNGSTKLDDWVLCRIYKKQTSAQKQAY
Procedure, shortened: as §1

[4] = biological target: T4, GST-ATAF1 NAC domain (Arabidopsis thaliana, UniProt Q39013 7-158)
T4 sequence: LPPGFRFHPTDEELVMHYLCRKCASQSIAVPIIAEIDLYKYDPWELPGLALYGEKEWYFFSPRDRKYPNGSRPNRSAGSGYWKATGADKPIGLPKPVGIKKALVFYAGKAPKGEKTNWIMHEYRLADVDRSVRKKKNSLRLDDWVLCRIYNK
Procedure, shortened: as §1

[5] = biological target: T5, GST-ANAC092(1-285) full length (Arabidopsis thaliana, UniProt Q9FKA0 1-285)
T5 sequence: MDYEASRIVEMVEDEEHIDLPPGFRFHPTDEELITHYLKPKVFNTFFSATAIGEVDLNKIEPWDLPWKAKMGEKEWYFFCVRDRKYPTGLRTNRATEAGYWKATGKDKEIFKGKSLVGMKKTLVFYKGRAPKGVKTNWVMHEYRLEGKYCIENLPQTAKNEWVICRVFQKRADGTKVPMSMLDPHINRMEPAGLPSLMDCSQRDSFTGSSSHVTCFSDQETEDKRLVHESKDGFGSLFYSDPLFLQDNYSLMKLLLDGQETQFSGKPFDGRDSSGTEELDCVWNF
Procedure, shortened: as §1

[6] = biological target: T6, GST-NAP(1-166) (Arabidopsis thaliana, UniProt O49255 1-166)
T6 sequence: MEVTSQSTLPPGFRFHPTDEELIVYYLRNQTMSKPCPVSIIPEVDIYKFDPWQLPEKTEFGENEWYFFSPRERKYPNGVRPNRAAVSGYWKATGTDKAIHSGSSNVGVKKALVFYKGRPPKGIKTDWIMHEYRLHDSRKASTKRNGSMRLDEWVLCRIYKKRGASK
Procedure, shortened: as §1

[7] = biological target: T7, GST-NST2(1-184) (Arabidopsis thaliana, UniProt Q9M274 1-184)
T7 sequence: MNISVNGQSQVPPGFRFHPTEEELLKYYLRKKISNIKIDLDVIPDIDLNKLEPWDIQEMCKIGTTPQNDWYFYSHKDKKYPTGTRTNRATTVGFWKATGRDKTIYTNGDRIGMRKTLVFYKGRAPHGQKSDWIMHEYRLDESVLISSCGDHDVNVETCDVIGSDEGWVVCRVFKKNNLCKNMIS
Procedure, shortened: as §1

[8] = biological target: T8, GST-NTL8 NAC domain (Arabidopsis thaliana, UniProt Q9XIN7 14-156)
T8 sequence: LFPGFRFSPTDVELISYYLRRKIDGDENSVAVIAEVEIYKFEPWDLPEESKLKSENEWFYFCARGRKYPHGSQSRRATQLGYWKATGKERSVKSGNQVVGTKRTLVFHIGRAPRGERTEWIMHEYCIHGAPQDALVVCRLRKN
Procedure, shortened: as §1

[9] = biological target: T9, GST-SND1(1-203) (Arabidopsis thaliana, UniProt Q9LPI7 1-203)
T9 sequence: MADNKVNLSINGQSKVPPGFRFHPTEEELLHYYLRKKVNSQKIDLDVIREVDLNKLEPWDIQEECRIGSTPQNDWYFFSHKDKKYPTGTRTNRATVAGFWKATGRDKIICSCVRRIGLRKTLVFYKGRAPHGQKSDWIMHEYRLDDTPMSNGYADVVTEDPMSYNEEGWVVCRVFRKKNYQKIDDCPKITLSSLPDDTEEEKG
Procedure, shortened: as §1

[10] = biological target: T10, GST-VND3 NAC domain (Arabidopsis thaliana, UniProt Q9FH59 12-162)
T10 sequence: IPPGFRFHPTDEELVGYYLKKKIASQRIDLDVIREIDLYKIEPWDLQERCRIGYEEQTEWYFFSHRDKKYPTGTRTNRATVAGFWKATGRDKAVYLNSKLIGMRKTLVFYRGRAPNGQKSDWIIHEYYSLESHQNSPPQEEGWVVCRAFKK
Procedure, shortened: as §1

[11] = biological target: T11, GST-VND7 NAC domain (Arabidopsis thaliana, UniProt Q9C8W9 9-158)
T11 sequence: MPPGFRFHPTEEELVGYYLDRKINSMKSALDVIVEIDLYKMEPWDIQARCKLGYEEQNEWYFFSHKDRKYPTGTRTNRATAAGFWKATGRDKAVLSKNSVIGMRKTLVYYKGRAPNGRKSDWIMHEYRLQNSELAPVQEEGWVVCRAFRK
Procedure, shortened: as §1

Sequence	binding signal [1]	binding signal [2]	binding signal [3]	binding signal [4]	binding signal [5]	binding signal [6]	binding signal [7]	binding signal [8]	binding signal [9]	binding signal [10]	binding signal [11]
CACGGAAC	0.397 E-score	0.48 E-score	0.466 E-score	0.397 E-score	0.425 E-score	0.414 E-score	0.175 E-score	0.127 E-score	0.0702 E-score	0.446 E-score	0.478 E-score
CCACACGC	0.4 E-score	0.242 E-score	0.15 E-score	0.155 E-score	0.436 E-score	0.169 E-score	0.144 E-score	0.0869 E-score	0.213 E-score	0.163 E-score	0.181 E-score
AAATACGT	0.196 E-score	0.226 E-score	0.244 E-score	0.346 E-score	0.35 E-score	0.29 E-score	0.209 E-score	0.101 E-score	0.21 E-score	0.408 E-score	0.263 E-score
ACGGCACC	0.406 E-score	0.425 E-score	0.358 E-score	0.375 E-score	0.452 E-score	0.381 E-score	0.0937 E-score	–	0.237 E-score	0.318 E-score	0.333 E-score
CACGTAAC	0.466 E-score	0.479 E-score	0.452 E-score	0.436 E-score	0.467 E-score	0.468 E-score	0.279 E-score	0.242 E-score	0.321 E-score	0.44 E-score	0.47 E-score
CTCACGCA	0.416 E-score	0.359 E-score	0.211 E-score	0.0962 E-score	0.41 E-score	0.171 E-score	0.22 E-score	0.0698 E-score	0.286 E-score	0.194 E-score	0.193 E-score
ACGCAATG	0.452 E-score	0.32 E-score	0.21 E-score	0.162 E-score	0.456 E-score	0.35 E-score	0.359 E-score	0.0941 E-score	0.437 E-score	0.314 E-score	0.311 E-score
